# Assay results reported in PubChem BioAssay AID868 (SRMLSC, 2007).
# Among all 190,000 compounds or so, about 3,500 (1.8%) were called active. For the sample, actives were picked, then their nearest neighbours and some compounds at random. A number with no mark means an inactive call.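 The calls were made as follows: active = inhibition above a set limit, 3 SD over mean compound inhibition (cut at about 8.4% in these data); inactive = the rest.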
# Assay: RAM signaling blockers in budding yeast – dse1pr::URA3 reporter, 5-FOA selection, primary screen (AID 868);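 also: 0% = DMSO-only wells with no growth and 100% = 10 µM 1-NA-PP1 full growth; inhibition rescues growth on 5-FOA so higher OD means more RAM inhibition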
# Details: S. cerevisiae dse1pr::URA3 reporter, 5-FOA growth OD615, 2 d; at 50 µM; hits give high values; analog-sensitive cbk1-as2 kinase mutant strain
row,SMILES,inhibition
1,COc1ccc2c(c1)CCc1c(C(=O)N3CCCC3)noc1-2,2.15%
2,COc1ccccc1C1CC(=O)n2c(nc(-c3ccccc3)c2-c2ccccc2)S1 (configuration not stated),8.41% (active)
3,Cc1ccc2[nH]cc(CCNC(=O)c3ccc([N+](=O)[O-])cc3)c2c1,-1.27%
4,C/C(=N\NC(=O)NC1CCCCC1)c1ccc(OC(F)F)cc1OC(F)F,0.62%
5,O=C(CSc1nncs1)NC1CCCc2ccccc21 (configuration not stated),0.4%
6,COc1cc(C2C(C(=O)c3ccc(C)o3)=C(O)C(=O)N2Cc2cccnc2)ccc1O (configuration not stated),0.23%
7,CC1=C/C(=N\S(=O)(=O)c2ccccc2)C(C(C)C)=CC1=O,3.57%
8,COc1ccc(-c2ccc(CCC(=O)O)n2NC(=O)c2ccc(C(C)(C)C)cc2)cc1,5.38%
9,COc1ccc(OCC(=O)OCC(=O)Nc2ccc(S(=O)(=O)N3CCCCC3)cc2)cc1,4.54%
10,CCOc1ccc(C(=O)Nc2cccc(-c3ccc4nncn4n3)c2)cc1,3.23%
11,NS(=O)(=O)c1ccc(NC(=S)NC(=O)c2cccnc2)cc1,0.14%
12,CC(C)c1cc(NCc2ccccn2)n2c(nc3ccccc32)c1C#N,-0.26%
13,COc1ccc(CCNC(=O)CC2SC(=Nc3cc(C)cc(C)c3)NC2=O)cc1OC (configuration not stated),1.51%
14,COCCCNc1nc2c(-c3cccc(C(F)(F)F)c3)nnn2c2ccccc12,4.26%
15,C=CCOC(=O)C1=C[C@@H](c2ccccc2)C[C@@H](OCc2ccc(CO)cc2)O1,1.5%
16,Cc1c(N=Nc2ccc(N(C)C)cc2)c(=O)n(-c2ccccc2)n1C,25.4% (active)
17,N#CC(=C1CCCC1)c1nc(-c2ccc(Cl)cc2)cs1,9.11% (active)
18,COc1cc(/C=N/NC(=S)Nc2cccnc2)cc(OC)c1O,0.73%
19,CC(C)Cc1nn2c(=O)cc(O)nc2s1,1.5%
20,Cc1ccc(COc2ccc(/C=N/NC(=O)CN3CCCCC3)cc2)cc1,0.5%
21,CCc1ccc(NC(=O)C(C)OC(=O)/C=C/c2cccc([N+](=O)[O-])c2)cc1 (configuration not stated),2.92%
22,Cc1cc(C)c(C#N)c(SCC(=O)NN2CC(=O)N(c3ccccc3F)CC2=O)n1,1.88%
23,Nc1ccccc1SCc1cc([N+](=O)[O-])cc2c1OCOC2,0.13%
24,CCCCS(=O)c1snnc1C (configuration not stated),-0.12%
25,CC(=O)N1CCN(c2cccc(C)c2C)CC1,2.09%

row,SMILES,inhibition
1,O=C(CCC(=O)OCc1ccc(Cl)cc1)Nc1ccccc1,-0.63%
2,CN(C)S(=O)(=O)c1cccc(NC(=O)COC(=O)/C=C/c2cccs2)c1,0.87%
3,COc1cc(C=O)c(Br)cc1OCC(=O)NCc1ccccc1,3.38%
4,CC1CCN(C(=S)c2cccc(O)c2)CC1,0.5%
5,COc1ccc(C(=O)Nc2ccc(S(=O)(=O)Nc3onc(C)c3C)cc2)cc1OC,2.49%
6,CCC1CCCCN1C(=O)CSc1nc(C)cc(C)n1 (configuration not stated),-1.36%
7,N#C/C(=C\C1=C(N2CCOCC2)C(=C\c2ccccc2)/CC1)C(=O)Nc1ccccc1F,11.8% (active)
8,COc1cc(/C=C(\C#N)C(=O)Nc2ccc3ccccc3c2)c([N+](=O)[O-])cc1OC,-0.51%
9,COc1cc(/C=N/O)cc(Br)c1OCc1cccc(Cl)c1,9.47% (active)
10,COc1ccc(NS(=O)(=O)c2ccc(NC(C)=O)cc2)cc1OC,1.03%
11,COc1ccc(CCNC(=O)C(=O)NCc2ccccc2C)cc1OC,0.77%
12,CCN(CC)Cc1nc2sc(C)c(C)c2c(=O)[nH]1,2.28%
13,O=C(NCCOc1ccccc1Cl)C(=O)Nc1ccccc1,4.17%
14,COc1ccc(C(=O)COC(=O)c2ccc3ccccc3n2)cc1,-0.53%
15,COc1ccc(NC(=O)C2CCCN(S(=O)(=O)c3cccc4cccnc34)C2)cc1 (configuration not stated),9.02% (active)
16,CC1CCN(S(=O)(=O)c2ccc(S(=O)(=O)NCc3cccnc3)cc2)CC1,0.4%
17,COC(=O)Nc1sc2nc(C)cc(C)c2c1-n1cccc1,0.22%
18,COc1ccc(NS(=O)(=O)c2ccc(NC(=O)c3ccc(N(C)S(C)(=O)=O)cc3)cc2)cc1,4.92%
19,COc1ccc2c(c1)CCc1c(C(=O)Nc3c(C)n(C)n(-c4ccccc4)c3=O)noc1-2,3.23%
20,COc1ccc(C2CC(c3cccs3)=NN2c2nc(C)c(C(C)=O)s2)cc1OC (configuration not stated),9.6% (active)
21,Cc1cccc(CN2CCN(Cc3cnn(-c4ccccc4F)c3)CC2CCO)n1 (configuration not stated),-0.13%
22,Cc1ccc(NC(=O)C(=O)NCc2ccco2)c(C)c1,4.33%
23,O=C1c2cccc(OCC(=O)N3N=C(c4cccs4)CC3c3ccc(F)cc3)c2CCN1Cc1ccccc1 (configuration not stated),9.86% (active)
24,CN(C)S(=O)(=O)c1ccc(NC(=O)N2CCOCC2)cc1,0.13%
25,c1ccc(-c2csc(N3CCc4ccccc4C3)n2)cc1,12% (active)

row,SMILES,inhibition
1,COc1ccc(/C=C/C(=O)c2cc(Br)ccc(=O)c2O)cc1,1.75%
2,O=C(NCc1ccccc1)C1=C[C@@H](c2ccc(C(F)(F)F)cc2)C[C@@H](OCc2ccc(CO)cc2)O1,12.2% (active)
3,O=C(NC1CC1)c1ccc(-c2ccccc2)cc1,1.25%
4,CCC(C)(C)NC(=O)/C=C/c1cc(OC)c(OC)c(S(=O)(=O)N2CCc3ccccc32)c1,9.06% (active)
5,Brc1ccc(C2=CC(c3ccco3)n3ncnc3N2)cc1 (configuration not stated),0.23%
6,CCN1CCN(C(=O)c2ccc(CN(c3ccc(C)c(C)c3)S(C)(=O)=O)cc2)CC1,0.38%
7,CCOC(=O)C1=C(C)N=C2c3ccccc3C(=O)C2C1c1ccc(Br)cc1 (configuration not stated),1.62%
8,COc1ccc(-c2nc(-c3ccccc3)no2)c(OC)c1,-0.68%
9,S=c1[nH]nc(/C=C/c2ccccc2)o1,-1.49%
10,COc1ccc(CCN=C2SCC(=O)N2Cc2ccccc2)cc1OC,0.24%
11,O=C(CN1CCN(Cc2ccc(F)cc2Cl)C1=O)NCc1cccs1,0.13%
12,COc1cccc(NC(=S)NCc2ccco2)c1,-0.52%
13,COc1cccc(NC(=S)NC(=O)c2c(Cl)c(C)nn2C)c1,8.92% (active)
14,Cc1ccc(C(=O)NC(=S)Nc2ccc(N3CCOCC3)cc2)cc1,0.79%
15,COC(=O)CCCCCN1C(=O)NC(c2ccc(-c3ccccc3)cc2)C(C(=O)OCc2ccccc2)=C1C (configuration not stated),15.8% (active)
16,Cc1noc(NS(=O)(=O)c2ccc(N/C=C/C(=O)c3ccccc3)cc2)c1C,11.4% (active)
17,CC(C)=CCCC1(C)C=Cc2c(ccc3c2[nH]c2cc(O)c(C)cc23)O1 (configuration not stated),21.4% (active)
18,CN(C)S(=O)(=O)c1ccc(NC(=O)COC(=O)c2n[nH]c3ccccc23)cc1,5.03%
19,N#Cc1ccc(-c2ccc(Cl)cc2)nc1Oc1ccc(F)cc1,3.94%
20,CC(C(=O)NC1CCCC1)N(c1ccc(Oc2ccccc2)cc1)S(C)(=O)=O (configuration not stated),-0.13%
21,COCCn1c(C)cc(C(=O)COC(=O)/C=C/c2cccc(OC)c2)c1C,8.25%
22,CC(C)(C)N(Cc1ccccc1)C(=O)COC(=O)CCc1c[nH]c2ccccc12,10.3% (active)
23,Nc1ncnc(Nc2cccc(Cl)c2Cl)n1,0.27%
24,CCOC(=O)CSc1nc2c(c(=O)n(C)c(=O)n2C)n1Cc1ccccc1F,5.16%
25,C=CCN(CC=C)C(=O)COC(=O)c1n[nH]c2ccccc12,2.26%

row,SMILES,inhibition
1,Cc1ccc(-c2noc(CN3CCN(Cc4ccccc4)CC3)n2)cc1,1.83%
2,Cc1ccc2[nH]c(C)c(CCNC(=O)NC3CCCCC3)c2c1,1.04%
3,COc1ccc(CCN(C)CCN2C(=O)c3ccccc3C2=O)cc1OC,-0.11%
4,O=C(Nc1cccc(C(F)(F)F)c1)c1cnccn1,3.61%
5,N#Cc1c(C(F)(F)F)cc(-c2ccc(Cl)cc2)nc1SCC(=O)O,2.99%
6,N/C(=N\OC(=O)Cc1ccc([N+](=O)[O-])cc1)c1ccccn1,1.23%
7,COc1cccc(NC(=S)NCc2ccccn2)c1,2.63%
8,COCCNC(=O)NC(=O)COC(=O)C1(c2ccc(Cl)cc2)CC1,0.14%
9,CC(=O)NC1(c2ccc(F)cc2)CCN(C(=O)c2c(F)cccc2F)CC1,-0.25%
10,O=C(Nc1ccccc1)N1CCN(C(=O)Nc2ccccc2)CC1,2.76%
11,CCOC(=O)c1c(C)nc2c(c1C)c(=O)oc1ccccc12,18.6% (active)
12,COc1ccc(C(=O)/C=C/c2ccc(OC3CSC3)cc2)cc1,9.21% (active)
13,COc1ccc(C)cc1NC(=O)Nc1ccccc1SC,3.85%
14,O=C(CSc1nnc2scc(-c3ccc(F)cc3)n12)NCc1ccco1,9.95% (active)
15,O=C(Nn1cnc2ccccc2c1=O)c1ccccc1,1.22%
16,CCC(C(=O)OCC(=O)Nc1ccc(C(=O)Nc2ccc(OC)cc2)cc1)c1ccccc1 (configuration not stated),4.72%
17,Cc1nn(-c2ccccc2)c(C)c1NC(=O)CCl,3.63%
18,COc1ccc(/C=C2\SC(=N)N(c3ccc(F)cc3)C2=O)cc1,2.04%
19,Cc1cc2[nH]ncc2cc1NC(=S)NC(=O)c1ccccc1,3.3%
20,CCc1ccc(C(=O)OCC(=O)Nc2cccc(S(=O)(=O)NC3=NCCCCC3)c2)cc1,0.26%
21,CC(C)(C)[C@H]1C=C(C(=O)NCc2ccccc2)O[C@@H](OCc2ccc(CO)cc2)C1,3.51%
22,Cc1ccc(CN2CCN(Cc3cn(C)nc3-c3ccccc3)CC2CCO)o1 (configuration not stated),0.52%
